# According to the supplement of paper PMC7156485:
# Experiments:
# Conditions in all cases: concentration: 10 µM; 24 h
# [1] = system: HCC1569; experiment: cell number relative to DMSO (% of DMSO); higher = more cells (less growth inhibition / toxicity)
# Summary of the method: (§1)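 H1.0 nuclear intensity or cell number is expressed as percent of the plate control, with the median of replicates taken. HCC1569 and TDF cells were treated with compounds at 10 µM for 24 h at 37 °C, in triplicate, then fixed and immunostained for H1.0 with DAPI as a nuclear stain. HCC1569 values were smoothed to correct for positional effects.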
# [2] = system: TDF; experiment: as above
# Summary of the method: as §1
# [3] = system: TDF; experiment: H1.0 immunofluorescence intensity relative to DMSO (% of DMSO); higher = stronger H1.0 induction, active = 120 or more
# Summary of the method: as §1
# [4] = system: HCC1569; experiment: H1.0 immunofluorescence intensity relative to DMSO (% of DMSO); higher = stronger H1.0 induction, active = 140 or more
# Summary of the method: as §1
# 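For H1.0 immunofluorescence intensity relative to DMSO in this document: TDF is a line of transformed human dermal fibroblasts of mesenchymal origin.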
# 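For cell number relative to DMSO in this document: TDF denotes transformed human dermal fibroblasts of mesenchymal origin.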
SMILES,cell number [1],cell number [2],H1.0 immunofluorescence intensity [3],H1.0 immunofluorescence intensity [4]
NC(=O)CN1CC(O)CC1=O (stereo not given) [Oxiracetam],101,111,89.7 (inactive),95.4 (inactive)
NC(CCCCCP(=O)(O)O)C(=O)O (stereo not drawn) [D(-)-2-Amino-7-phosphonoheptanoic acid],99.9,95.2,97.7 (inactive),99.2 (inactive)
COC12CC(COC(=O)c3cncc(Br)c3)CN(C)C1Cc1cn(C)c3cccc2c13 (stereo not given) [Nicergoline],104,102,92.9 (inactive),102 (inactive)
CC1CCCC=CC2CC(O)CC2C(O)C=CC(=O)O1 (stereo not given) [Brefeldin A],68.2,52.6,132 (active),208 (active)
CC1CCC2N(C1)CC1C3CC4C(CC(=O)C5CC(O)CCC54C)C3CCC1C2(C)O (stereo not given) [Imperialine],102,88.5,97.1 (inactive),92.1 (inactive)
